An excerpt weighted towards active compounds, which were near 2.4% of everything screened.
M1 PAM parental – nonselective activator or artifact in parental CHO-K1 calcium assay. activation, % at 3 µM. 360,000 compounds, 0.02% hits. ATP EC20, Fluo-8 calcium fluorescence; 0% at ATP EC20, 100% at ATP max;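 active means activation above the run cutoff, the mean activation of all test compounds plus 3 SD, cut at about 40% in these data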;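 further: peak over basal fluorescence ratio in a 140 s read after ATP addition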
CHO-K1 Ca antag – nonselective inhibitor or artifact in parental CHO-K1 cells; ATP-induced calcium, Fluo-8 fluorescence; inhibition, % at 3 µM; 360,000 compounds, 0.6% hits; AID 602250;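 active means inhibition above a per-plate cutoff, the plate's mean sample inhibition plus 3 SD, cut at about 24% in these data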;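 further: 0% = DMSO plus EC80 ATP and 100% = DMSO alone without ATP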
M1 PAM – potentiates human M1 receptor response to acetylcholine. P11229. CHO-K1 hM1, Fluo-8 calcium fluorescence, ACh EC20; 0% = ACh EC20, 100% = maximal ACh. activation, % at 3 µM. 360,000 compounds, 0.088% hits. AID 588819; in the data active means activation above about 19%, passing the limit was not always enough
Target sequence (P11229 whole entry, looked up): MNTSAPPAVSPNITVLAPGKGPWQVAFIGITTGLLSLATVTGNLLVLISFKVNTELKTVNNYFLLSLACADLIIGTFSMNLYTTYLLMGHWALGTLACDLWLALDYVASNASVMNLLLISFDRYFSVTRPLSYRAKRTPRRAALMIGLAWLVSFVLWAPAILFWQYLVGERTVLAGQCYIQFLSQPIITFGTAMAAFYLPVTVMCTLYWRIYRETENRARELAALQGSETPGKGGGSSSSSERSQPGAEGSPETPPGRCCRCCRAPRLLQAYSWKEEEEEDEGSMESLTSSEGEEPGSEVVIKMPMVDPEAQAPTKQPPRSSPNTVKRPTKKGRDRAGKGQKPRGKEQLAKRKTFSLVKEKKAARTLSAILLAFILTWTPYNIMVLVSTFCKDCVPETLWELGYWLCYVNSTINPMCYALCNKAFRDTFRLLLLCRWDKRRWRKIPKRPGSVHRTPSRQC
M1 antag – human CHRM1 antagonism | P11229 | CHO-K1 hM1, Fluo-8 calcium fluorescence, ACh EC80 antagonist | inhibition, % at 3 µM | 360,000 compounds, 1.3% hits;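 active means percent inhibition above its own plate's cutoff, namely the mean of that plate's compound wells plus 3 SD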;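 further: peak over basal fluorescence ratio during 140 s after agonist addition; 0% = ACh EC80 plus DMSO and 100% = DMSO alone without agonist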
CHO-K1 Ca ag – counter-screen for M1 agonists: effect in parental CHO-K1 cells | 360,000 compounds, 0.48% hits | activation, % at 3 µM | Fluo-8 calcium fluorescence; scaled to maximal ATP response, vehicle zero; in the data active means activation above about 15%;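 further: untransfected CHO-K1 host cells lacking M1 receptor as counterscreen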
CHRM1 agonist – human M1 muscarinic receptor agonism; CHO-K1 hM1, Fluo-8 calcium fluorescence, agonist mode; 0% DMSO, 100% acetylcholine EC100; activation, % at 3 µM; 360,000 compounds, 0.33% hits; AID 588814;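 active means activation above the run's mean compound activation plus 3 SD, cut at about 16% in these data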;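 further: peak over basal fluorescence ratio within a 140 s kinetic read after compound addition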
An asterisk follows results filed as active; / = no result shown.

SMILES | M1 PAM parental | CHO-K1 Ca antag | M1 PAM | M1 antag | CHO-K1 Ca ag | CHRM1 agonist
Cc1c(N2C(=O)/C(=C\C3CC=CCC3)SC2=S)c(=O)n(-c2ccccc2)n1C (stereo not given) | -7 | -6 | -26 | 62* | 1 | -8
COCCNC(=O)C(c1ccc(C)o1)N(Cc1ccc(OC)cc1)C(=O)Cn1nnc2ccccc21 (stereo not given) | 10 | 9 | 0 | -29 | 9 | 23*
CCOC(=O)N1CCN(C(=O)c2ccc3c(=O)n(CCc4ccccc4)c(=O)[nH]c3c2)CC1 | 14 | -5 | -19 | 49* | 1 | -2
CCc1nnc(NS(=O)(=O)c2ccc(Nc3ccc4nonc4c3[N+](=O)[O-])cc2)s1 | -17 | 29* | -9 | 6 | -1 | -5
CCCC(=O)Nc1ccccc1-c1nnc(SC)[nH]c1=O | 5 | 28* | 7 | 1 | 0 | -1
O=P(CCN1CCCCC1)(c1ccccc1)c1ccccc1 | 11 | -1 | -23 | 71* | 1 | -6
COc1ccccc1-n1c(=O)oc2ccc(Cl)cc2c1=O | 8 | -7 | 4 | 0 | 19* | 2
CCc1ccc(-c2nc(CSCC(=O)N3CCN(c4ccccn4)CC3)c(C)o2)cc1 | -7 | 29* | -10 | 14 | 6 | 0
CCOCCCNC(=O)CCc1nnc2ccc(N3CCCCC3)nn12 | 4 | -18 | 1 | -2 | 1 | -6
CCn1c(C)nc2cc(C(=O)OC(C(F)(F)C(F)F)C(F)(F)C(F)F)ccc21 | -11 | 45* | -12 | 29* | 14 | 1
CC1=C(C(=O)N(C(C)C)C(C)C)CC(CC(=O)NC2CCCC2)C(=O)N1Cc1ccc(C(C)(C)C)cc1 (stereo not given) | 5 | -19 | -5 | -24 | 0 | -6
CC(C)NC(=O)CN1CCN(Cc2nc(-c3cccs3)no2)CC1 | 10 | 3 | 1 | 14 | 0 | -6
Clc1ccccc1-c1cnc2sc(NCc3ccc4c(c3)OCO4)nn12 | -14 | 2 | -4 | 7 | 0 | 0
Cc1ccc(C2C3=C(CC(C)(C)CC3=O)Nc3n[nH]c(C)c32)cc1 (stereo not given) | -5 | 25* | 4 | 0 | 0 | 1
CN1C(=O)c2ccc(N3CCCC3)cc2C1=O | 6 | -19 | -7 | 2 | 4 | -7
CCN(CC)CCNC(=O)c1ccc(NC(=O)c2ccc3c(c2)CCC3)cc1 | 16 | -16 | -11 | 14 | 2 | -10
Cc1ccc2c(c1)NC(=O)C(CC(=O)NCCCN1CCCC1)O2 (stereo not given) | 4 | 9 | 1 | 0 | 3 | -13
O=C(CSc1nnc(-c2cccs2)n1-c1ccccc1)N1CCCC1 | 6 | -22 | 3 | -8 | 1 | -4
Cc1ccc(S(=O)(=O)CC2CSc3nc(N)cc(=O)n32)cc1 (stereo not given) | 18 | -11 | 3 | -5 | 0 | -4
CCCN(CCC)c1ncnc2nc[nH]c12 | -4 | 29* | -11 | 19 | 0 | -4
COc1ccccc1C(CNC(=O)c1ccc(NS(=O)(=O)c2ccc(F)c(C)c2)cc1)N1CCCC1 (stereo not given) | 7 | -1 | -13 | 22 | 0 | -6
COc1ccccc1OCC(=O)Nc1ncc(C)s1 | -14 | -4 | 0 | 0 | 0 | -3
CC(C)(C)c1ccc(C(=O)NC(CC(=O)O)c2ccc(OC3CCCC3)cc2)cc1 (stereo not given) | 9 | -23 | 13 | -26 | 1 | -8
O=C(c1cccc(S(=O)(=O)N2CCN(c3ccc(F)cc3)CC2)c1)N1CCCC(C(F)(F)F)C1 (stereo not given) | -26 | 15 | -12 | 34* | 9 | -2
CC(=O)NS(=O)(=O)c1ccc(NC(=O)CC23CC4CC(CC(Br)(C4)C2)C3)cc1 | 4 | -11 | 7 | -5 | 0 | -4
SMILES | M1 PAM parental | CHO-K1 Ca antag | M1 PAM | M1 antag | CHO-K1 Ca ag | CHRM1 agonist
C=C(C)CNC(=S)N/N=C(\C)c1ccc(-n2ccnc2)cc1 | 12 | -19 | -2 | -4 | 5 | -2
COc1ccc2[nH]cc(CCNC(=O)COc3cc(C)cc4oc(=O)cc(C)c34)c2c1 | -17 | 11 | -24 | 31* | 4 | -1
CCCOc1ccc(OCCN2CCCC(C)C2)cc1 (stereo not given) | 23 | -13 | -23 | 28* | 1 | -7
C(=C\c1ccccc1)/CN1CCN(C(c2cccc3ccccc23)c2nnnn2C2CCCC2)CC1 (stereo not given) | 28 | -12 | -20 | 95* | 9 | 0
C[C@@H]1COc2cccc(N3CCSCC3)c2S(=O)(=O)N1 | 11 | -12 | / | / | 2 | /
COc1ccc(-c2c[n+]3c(n2-c2ccccc2)CCCCC3)cc1 | 16 | -3 | -1 | 7 | 0 | -11
Cc1ccc2c(c1)C(c1ccccc1)N(C(=O)c1ccc(Br)cc1)CC(=O)N2 (stereo not given) | 19 | -16 | -2 | 5 | 4 | -2
Cc1cccc(NC(=O)COC(=O)c2cccc3c2C(=O)c2ccccc2C3=O)c1C | 17 | -4 | -17 | 29* | 4 | -7
OC(CNC1Cc2ccccc2C1)c1ccccc1 (stereo not given) | 3 | -18 | 3 | -3 | 2 | 16*
COc1ccc(NC(=O)COC(=O)c2c3c(nc4ccccc24)CCCC3)cc1 | -3 | 2 | -9 | 32* | 4 | 0
Cc1cc(/C=N/n2cnnc2)c(C)n1-c1ccc(OCc2ccccc2F)cc1 | -9 | 18 | -27 | 45* | 8 | -9
COc1cc(CNC(=O)C2CCCC2)cc(OC)c1OC | 12 | -10 | 27* | -26 | 1 | 1
O=C1NC[C@H](CCCCN2C[C@H](Cc3ccccc3)N(Cc3ccccc3)C(=O)C2=O)N(CC2CCCCC2)C1=O | -4 | -5 | / | / | 0 | /
COc1cc(OC)c(NC(=O)CC2SC(N)=NC2=O)cc1Cl (stereo not given) | -2 | -6 | 8 | -11 | 0 | 0
O=C(O)c1cccc(Nc2ccnc(Nc3cccc(C(=O)O)c3)n2)c1 | -5 | -5 | 13 | -12 | 1 | -5
CCOC(=O)C1CCN(c2ccccc2CN2CCN(c3ccccc3OCC)CC2)CC1 | -8 | 20 | -23 | 48* | 5 | -7
CC1CCC(C(C)C)C(OC(=O)COC(=O)c2cccn2C)C1 (stereo not given) | 14 | -8 | 2 | -3 | 0 | -5
Cc1c(CCOC(=O)C2C3CC4CC(C3)CC2C4)sc[n+]1CC(=O)c1ccc(Br)cc1 (stereo not given) | 21 | -12 | -21 | 39* | -1 | -5
Cc1ccc(N(C(=O)c2csnn2)C(C(=O)NCc2ccccc2)c2cccnc2)cc1 (stereo not given) | 12 | 2 | 0 | 3 | 0 | -1
Cc1ccc(C(=O)Nn2c(N)c(S(=O)(=O)c3ccc(C)cc3)c3nc4ccccc4nc32)cc1 | 2 | 4 | 0 | 20* | 0 | 5
